Inhibition data for six molecules are collected here from ChEMBL document CHEMBL1961873, “Compounds: GSK PKIS; Assays: Nanosyn kinase panel” (2012).

Assay [1] concerns the target RAC-alpha serine/threonine-protein kinase (Homo sapiens) (UniProt P31749). The note with it: at 0.1 µM.
Assay [2] shares this target. The note with it: at 1 µM.
Assay [3] deals with RAC-beta serine/threonine-protein kinase (Homo sapiens) (UniProt P31751). The note with it: at 0.1 µM.
Assay [4] has the same target. As to conditions: at 1 µM.
In assay [5] the target is RAC-gamma serine/threonine-protein kinase (Homo sapiens) (UniProt Q9Y243). The note with it: at 0.1 µM.
For assay [6] the target is unchanged. The note with it: at 1 µM.
For assay [7], the target named is G protein-coupled receptor kinase 6 (Homo sapiens) (UniProt P43250). The note with it: at 0.1 µM.
For assay [8] the target is unchanged. As to conditions: at 1 µM.
Assay [9] has as its target T1, Rhodopsin kinase GRK7 (Homo sapiens) (UniProt Q8WTQ7).
T1 sequence (whole entry): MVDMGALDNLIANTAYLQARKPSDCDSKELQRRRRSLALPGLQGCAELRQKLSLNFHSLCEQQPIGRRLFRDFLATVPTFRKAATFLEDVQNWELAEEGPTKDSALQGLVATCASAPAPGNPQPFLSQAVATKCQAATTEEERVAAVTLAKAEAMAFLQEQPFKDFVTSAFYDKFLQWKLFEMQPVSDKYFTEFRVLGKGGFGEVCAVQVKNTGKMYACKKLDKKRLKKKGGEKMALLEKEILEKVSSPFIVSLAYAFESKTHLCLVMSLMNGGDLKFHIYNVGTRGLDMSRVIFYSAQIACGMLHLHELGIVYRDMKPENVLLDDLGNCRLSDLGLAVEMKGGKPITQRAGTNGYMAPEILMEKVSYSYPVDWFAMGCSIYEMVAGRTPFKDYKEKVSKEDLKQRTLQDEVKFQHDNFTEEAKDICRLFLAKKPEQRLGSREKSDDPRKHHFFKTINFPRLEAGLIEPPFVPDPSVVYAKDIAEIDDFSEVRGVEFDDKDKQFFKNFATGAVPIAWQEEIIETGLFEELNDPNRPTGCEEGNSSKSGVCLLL
As to conditions: at 0.1 µM.

In assay [10] the target is T1, Rhodopsin kinase GRK7 (Homo sapiens). The note with it: at 1 µM.
The target in assay [11] is Serine/threonine-protein kinase MRCK alpha (Homo sapiens) (UniProt Q5VT25). As to conditions: at 0.1 µM.
Assay [12] shares this target. As to conditions: at 1 µM.
Assay [13] deals with Serine/threonine-protein kinase MRCK beta (Homo sapiens) (UniProt Q9Y5S2). The note with it: at 0.1 µM.
Assay [14] has the same target. The note with it: at 1 µM.
Assay [15] has as its target Ribosomal protein S6 kinase alpha-5 (Homo sapiens) (UniProt O75582). As to conditions: at 0.1 µM.
The target is the same in assay [16]. As to conditions: at 1 µM.
The target in assay [17] is Ribosomal protein S6 kinase alpha-4 (Homo sapiens) (UniProt O75676). The note with it: at 0.1 µM.
Assay [18] has the same target. The note with it: at 1 µM.
Assay [19] concerns the target Ribosomal protein S6 kinase beta-1 (Homo sapiens) (UniProt P23443). The note with it: at 0.1 µM.
Assay [20] has the same target. As to conditions: at 1 µM.

Sequence of Ribosomal protein S6 kinase alpha-5 (Homo sapiens) (O75582 whole entry, looked up): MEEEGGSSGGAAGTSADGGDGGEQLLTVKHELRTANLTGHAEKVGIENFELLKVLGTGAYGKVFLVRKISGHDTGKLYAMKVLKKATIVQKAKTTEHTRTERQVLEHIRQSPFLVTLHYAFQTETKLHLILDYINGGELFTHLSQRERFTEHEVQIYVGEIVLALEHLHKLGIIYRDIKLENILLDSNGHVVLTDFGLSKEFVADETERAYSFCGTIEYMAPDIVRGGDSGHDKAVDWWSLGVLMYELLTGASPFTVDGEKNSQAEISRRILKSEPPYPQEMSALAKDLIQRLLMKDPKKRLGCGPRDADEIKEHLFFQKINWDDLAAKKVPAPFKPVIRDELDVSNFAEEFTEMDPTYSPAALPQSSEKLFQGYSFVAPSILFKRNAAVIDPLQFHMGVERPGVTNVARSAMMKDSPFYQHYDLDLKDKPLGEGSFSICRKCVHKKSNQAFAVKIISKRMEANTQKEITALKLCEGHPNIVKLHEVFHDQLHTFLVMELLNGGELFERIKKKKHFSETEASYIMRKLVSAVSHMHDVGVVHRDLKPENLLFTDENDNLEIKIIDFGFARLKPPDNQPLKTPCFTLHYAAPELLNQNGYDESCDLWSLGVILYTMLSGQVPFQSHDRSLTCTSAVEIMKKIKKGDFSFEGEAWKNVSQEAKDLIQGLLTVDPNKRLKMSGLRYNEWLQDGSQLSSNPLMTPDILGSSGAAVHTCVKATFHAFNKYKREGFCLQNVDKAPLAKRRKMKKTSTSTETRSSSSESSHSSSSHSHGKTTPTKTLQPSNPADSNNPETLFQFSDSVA
Sequence of Ribosomal protein S6 kinase beta-1 (Homo sapiens) (P23443 whole entry, looked up): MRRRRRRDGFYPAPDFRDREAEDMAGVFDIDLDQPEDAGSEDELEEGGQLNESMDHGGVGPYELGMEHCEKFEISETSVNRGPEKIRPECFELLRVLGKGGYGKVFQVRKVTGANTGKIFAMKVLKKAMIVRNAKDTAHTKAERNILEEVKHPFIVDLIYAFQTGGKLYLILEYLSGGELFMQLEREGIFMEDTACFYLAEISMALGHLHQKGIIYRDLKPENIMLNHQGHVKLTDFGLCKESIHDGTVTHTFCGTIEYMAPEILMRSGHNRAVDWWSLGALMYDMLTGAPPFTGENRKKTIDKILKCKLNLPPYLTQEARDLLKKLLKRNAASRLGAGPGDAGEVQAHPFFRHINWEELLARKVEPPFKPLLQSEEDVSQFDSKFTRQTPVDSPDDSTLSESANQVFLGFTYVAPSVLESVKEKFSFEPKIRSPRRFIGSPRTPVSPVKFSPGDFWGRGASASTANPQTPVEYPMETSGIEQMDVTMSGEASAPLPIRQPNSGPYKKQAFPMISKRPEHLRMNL
Sequence of Ribosomal protein S6 kinase alpha-4 (Homo sapiens) (O75676 whole entry, looked up): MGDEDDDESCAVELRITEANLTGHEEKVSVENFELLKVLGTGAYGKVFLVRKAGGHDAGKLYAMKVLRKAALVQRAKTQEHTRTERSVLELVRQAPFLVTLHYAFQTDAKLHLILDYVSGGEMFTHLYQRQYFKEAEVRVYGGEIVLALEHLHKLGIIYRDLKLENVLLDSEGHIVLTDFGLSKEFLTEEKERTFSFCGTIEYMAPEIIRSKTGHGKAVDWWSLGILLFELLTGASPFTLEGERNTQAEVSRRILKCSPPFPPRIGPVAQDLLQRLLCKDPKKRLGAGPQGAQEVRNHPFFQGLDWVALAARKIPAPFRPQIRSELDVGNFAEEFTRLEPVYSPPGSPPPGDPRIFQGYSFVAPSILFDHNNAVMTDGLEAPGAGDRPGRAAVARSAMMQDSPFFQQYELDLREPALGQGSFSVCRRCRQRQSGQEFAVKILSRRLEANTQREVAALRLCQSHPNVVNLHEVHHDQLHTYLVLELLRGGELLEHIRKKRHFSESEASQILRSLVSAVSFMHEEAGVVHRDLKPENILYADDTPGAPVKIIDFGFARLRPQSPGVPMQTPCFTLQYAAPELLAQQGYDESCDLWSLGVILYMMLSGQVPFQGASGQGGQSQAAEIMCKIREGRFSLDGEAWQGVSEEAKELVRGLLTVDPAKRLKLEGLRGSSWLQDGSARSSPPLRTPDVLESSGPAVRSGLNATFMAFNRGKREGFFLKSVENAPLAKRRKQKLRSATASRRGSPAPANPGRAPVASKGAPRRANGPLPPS
Sequence of G protein-coupled receptor kinase 6 (Homo sapiens) (P43250 whole entry, looked up): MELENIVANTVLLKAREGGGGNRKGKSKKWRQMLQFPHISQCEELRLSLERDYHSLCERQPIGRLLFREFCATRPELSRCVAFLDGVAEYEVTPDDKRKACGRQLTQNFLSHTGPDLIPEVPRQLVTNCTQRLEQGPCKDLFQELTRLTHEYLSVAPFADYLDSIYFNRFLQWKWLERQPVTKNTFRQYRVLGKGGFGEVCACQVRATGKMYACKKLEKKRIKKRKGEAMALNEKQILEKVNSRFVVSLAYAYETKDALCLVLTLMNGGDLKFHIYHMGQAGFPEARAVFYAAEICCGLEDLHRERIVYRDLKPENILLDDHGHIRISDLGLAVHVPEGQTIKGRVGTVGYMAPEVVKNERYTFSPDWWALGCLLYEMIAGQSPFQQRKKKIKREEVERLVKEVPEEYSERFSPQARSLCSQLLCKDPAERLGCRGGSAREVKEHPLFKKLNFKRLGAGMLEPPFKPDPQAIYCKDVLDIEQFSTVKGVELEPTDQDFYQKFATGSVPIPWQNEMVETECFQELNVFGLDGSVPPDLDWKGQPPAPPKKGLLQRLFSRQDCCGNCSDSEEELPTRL
Sequence of RAC-alpha serine/threonine-protein kinase (Homo sapiens) (P31749 whole entry): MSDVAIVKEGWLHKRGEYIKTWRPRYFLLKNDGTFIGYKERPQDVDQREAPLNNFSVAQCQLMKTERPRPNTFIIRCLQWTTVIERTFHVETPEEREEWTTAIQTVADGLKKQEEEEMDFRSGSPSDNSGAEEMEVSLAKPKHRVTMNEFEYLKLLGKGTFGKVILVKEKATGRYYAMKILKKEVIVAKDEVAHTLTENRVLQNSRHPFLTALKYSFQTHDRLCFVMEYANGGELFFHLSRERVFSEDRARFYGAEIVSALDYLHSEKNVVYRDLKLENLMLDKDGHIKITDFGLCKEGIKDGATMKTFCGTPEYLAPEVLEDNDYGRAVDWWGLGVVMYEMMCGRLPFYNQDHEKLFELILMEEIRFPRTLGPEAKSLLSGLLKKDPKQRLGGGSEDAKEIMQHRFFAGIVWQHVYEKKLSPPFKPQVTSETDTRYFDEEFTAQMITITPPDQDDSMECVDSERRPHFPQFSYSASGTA
Sequence of RAC-beta serine/threonine-protein kinase (Homo sapiens) (P31751 whole entry): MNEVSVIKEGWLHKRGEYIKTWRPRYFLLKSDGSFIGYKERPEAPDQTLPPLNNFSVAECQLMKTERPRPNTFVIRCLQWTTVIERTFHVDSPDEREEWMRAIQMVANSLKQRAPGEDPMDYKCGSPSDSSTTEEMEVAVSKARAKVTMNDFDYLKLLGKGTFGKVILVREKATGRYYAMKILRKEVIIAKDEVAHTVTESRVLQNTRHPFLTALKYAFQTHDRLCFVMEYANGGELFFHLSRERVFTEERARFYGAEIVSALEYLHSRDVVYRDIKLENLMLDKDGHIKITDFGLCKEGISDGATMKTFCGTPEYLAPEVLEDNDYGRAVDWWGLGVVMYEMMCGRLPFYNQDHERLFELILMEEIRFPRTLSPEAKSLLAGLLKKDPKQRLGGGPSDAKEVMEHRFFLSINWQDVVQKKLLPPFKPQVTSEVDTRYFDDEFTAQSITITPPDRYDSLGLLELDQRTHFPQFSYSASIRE
Sequence of RAC-gamma serine/threonine-protein kinase (Homo sapiens) (Q9Y243 whole entry): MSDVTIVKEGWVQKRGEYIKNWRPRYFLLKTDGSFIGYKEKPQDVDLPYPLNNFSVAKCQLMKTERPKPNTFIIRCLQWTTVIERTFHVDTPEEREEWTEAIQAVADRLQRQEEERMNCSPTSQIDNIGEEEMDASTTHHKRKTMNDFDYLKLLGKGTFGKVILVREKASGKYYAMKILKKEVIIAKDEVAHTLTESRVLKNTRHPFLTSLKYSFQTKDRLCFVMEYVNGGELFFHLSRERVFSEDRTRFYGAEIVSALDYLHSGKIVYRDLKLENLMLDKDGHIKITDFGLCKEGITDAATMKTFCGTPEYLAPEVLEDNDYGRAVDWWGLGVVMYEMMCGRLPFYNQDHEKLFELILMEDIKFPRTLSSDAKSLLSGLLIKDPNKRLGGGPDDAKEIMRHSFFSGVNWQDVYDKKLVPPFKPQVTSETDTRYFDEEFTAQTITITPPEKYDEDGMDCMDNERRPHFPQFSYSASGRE

By inhibition is commonly meant the change of the read-out against control, counted positive when it falls. For the molecule `COc1cc2ncn(-c3cc(OCc4ccccc4C(F)(F)F)c(C(C)=O)s3)c2cc1OC`, the inhibition in assay [1] came out at 0.53%; in assay [2], 1.82%; in assay [3] it was 0.85%; in [4], 1.16%; in assay [5], 0.29%; in assay [6] it was 1.31%. Also, the inhibition is -0.96% in assay [7]; 0.01% in assay [8]; 4.7% in [9]; 1.62% in assay [10]; -2.12% in [11]; 1.84% in assay [12]. For the same molecule, the inhibition in [13] is 0.33%; in assay [14] it was 0.86%; in assay [15], 1.02%; in assay [16], -0.03%; in assay [17], 1.45%; in assay [18], 3.01%. For the same molecule, the inhibition in [19] came out at 0.79%; in [20], 0.12%.
Regarding `COc1cc2ncn(-c3cc(OCCc4ccccc4)c(C(N)=O)s3)c2cc1OC`, the inhibition in assay [1] is 0.55%; in assay [2], 0.01%; in [3], 1.52%; in [4] it was 0.89%; in assay [5] it was 1.12%; in [6] it was -0.88%. Moreover, the inhibition in assay [7] is -2.45%; in assay [8], -0.33%; in [9], 2.29%; in assay [10], 2.5%; in assay [11], 1.17%; in [12], 2.94%. The inhibition amounted to 1.02% in [13]; 1.01% in [14]; 1.83% in assay [15]; 0.4% in assay [16]; 0.49% in [17]; 0.9% in [18]. For the same molecule, the inhibition in assay [19] was found to be 1.13%; in [20] it was 0.05%.
Take `COc1ccc(-c2ccc3c(NC(=O)C4CC4)n[nH]c3n2)cc1`: the inhibition is -0.03% in [1]; 0.55% in assay [2]; 0.33% in assay [3]; 0.37% in assay [4]; 3.49% in [5]; 0.37% in assay [6]. The inhibition is 5.32% in assay [7]; 9.55% in assay [8]; 2.9% in assay [9]; 10.4% in assay [10]; 0.51% in [11]; 3.19% in assay [12]. For the same molecule, the inhibition is -0.1% in assay [13]; 0.25% in [14]; 1.32% in [15]; 2.82% in assay [16]; 2.27% in assay [17]; 2.9% in [18]. In addition, the inhibition in assay [19] came to 0.22%; in [20], 0.21%.
With `C/C(Nc1ccc(S(N)(=O)=O)cc1)=C1/C(=O)Nc2ccccc21`, the inhibition was -0.64% in [1]; -1.45% in assay [2]; -3.63% in [3]; -0.17% in assay [4]; -2.53% in assay [5]; -0.18% in assay [6]. The inhibition in assay [7] was -0.76%; in [8] it was 9.44%; in assay [9], -7.29%; in assay [10], 2.76%; in assay [11], -0.23%; in assay [12] it was 0.16%. Further, the inhibition in [13] came to 0.47%; in assay [14] it was 3.4%; in assay [15] it was 0%; in [16] it was 8.47%; in [17], 1.38%; in [18] it was 17.7%. Moreover, the figures for the inhibition in [19] and in assay [20] were -1.96% and 2.17%, respectively.
Consider `O=C(NCC1CC1)c1ccc(-c2cccc(C(=O)NC3CC3)c2)cc1`, for which the inhibition in [1] is 0.06%; in [2], 0.79%; in assay [3] it was 1.68%; in assay [4] it was 1.73%; in assay [5] it was 1.52%; in [6], 1.7%. The inhibition in [7] was 1.72%; in assay [8], -2.28%; in [9], 0.75%; in [10], -7.67%; in assay [11], 0.69%; in assay [12], -1.55%. The inhibition was 1.52% in [13]; 1.09% in assay [14]; 2.45% in [15]; 2.84% in [16]; 0.7% in assay [17]; 3.88% in [18]. Moreover, the figures for the inhibition in assay [19] and in assay [20] were 1.49% and 1.03%, respectively.
As to `COc1ccc2ncn(-c3cc(O[C@H](C)c4ccccc4Cl)c(C(N)=O)s3)c2c1`, the inhibition in assay [1] is -3.63%; in assay [2], -2.95%; in assay [3], -2.65%; in [4], -2.8%; in assay [5] it was -2.12%; in assay [6], -1.2%. The inhibition in assay [7] was -0.3%; in assay [8] it was 0.35%; in [9], 8.25%; in [10] it was 2.33%; in assay [11] it was -0.38%; in assay [12], 1.13%. Further, the inhibition in assay [13] was 0.7%; in assay [14] it was 3.24%; in assay [15] it was 2.21%; in assay [16], 1.33%; in [17], 3.9%; in assay [18], 2.99%. For the same molecule, the inhibition came to 0.38% in assay [19] and 2.8% in [20].
